# FLuc modulator: inhibits or activates purified firefly luciferase, miR-21 counter-screen. P08659. purified FLuc, Km substrates, luminescence inhibition. Potency, µM (top dose mostly 57.5 µM), for inactives: at the highest dose activity change, negative = inhibition, usual class: inhibitors. 360,000 compounds, 6.9% hits;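 further: plate controls were vehicle for no effect and reference inhibitor for full effect; nearly all actives have a fitted effect of over 55% in size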
# Target sequence (P08659 whole entry, looked up): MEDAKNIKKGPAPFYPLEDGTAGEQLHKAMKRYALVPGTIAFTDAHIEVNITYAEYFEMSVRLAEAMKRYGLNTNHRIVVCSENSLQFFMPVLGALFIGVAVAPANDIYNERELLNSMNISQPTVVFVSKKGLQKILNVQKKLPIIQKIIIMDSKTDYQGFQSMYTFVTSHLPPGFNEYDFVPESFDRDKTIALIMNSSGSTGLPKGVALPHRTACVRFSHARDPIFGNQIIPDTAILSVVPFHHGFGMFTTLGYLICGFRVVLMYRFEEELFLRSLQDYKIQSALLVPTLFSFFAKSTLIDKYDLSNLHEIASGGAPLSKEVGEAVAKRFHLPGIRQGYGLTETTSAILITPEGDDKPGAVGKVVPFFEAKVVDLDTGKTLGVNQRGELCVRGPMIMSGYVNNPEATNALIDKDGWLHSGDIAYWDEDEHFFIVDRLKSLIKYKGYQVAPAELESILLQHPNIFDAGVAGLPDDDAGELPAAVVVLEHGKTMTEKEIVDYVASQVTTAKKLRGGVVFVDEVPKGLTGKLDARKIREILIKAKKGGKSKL
#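 Biochemical qHTS of compounds, final roughly 60 µM downward over six points, against 10 nM purified firefly luciferase using Km concentrations of substrates (10 uM D-luciferin, 10 uM ATP) in Tris acetate pH 7.5 buffer; luminescence output.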
# uPA generation: blocks generation of uPA at the cell surface | cell surface uPA generation assay, qHTS | Potency, µM (titrated, usually from 38.3 µM), for inactives: at the highest dose activity change, negative = inhibition, most hits filed as inhibitors | 330,000 compounds, 0.31% hits | AID 540303; active means well fitted inhibition curve with a large enough effect; inconclusive means small, poorly fitted or top-dose-only effect; inactive means no such curve, though single readings can be large or run the other way; tested in mouse RAW 264.7 cells; further: on the % scale 0 is the no-effect control and ±100 the full control effect; nearly all actives have a fitted effect of over 55% in size
# SMN2 splice up: SMN2 splice variant enhancement. 210,000 compounds, 2.8% hits. HEK293 SMN2-luciferase splicing reporter, luminescence, 30-36 h. AID 1458. Potency, µM (top dose mostly 46.1 µM), for the others: top-dose activity change, positive = activation, usual class: activators; further: % of control where 0% means no effect; nearly all actives have a fitted effect of over 55% in size
#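 HEK293 cells carry an SMN2 […]–luciferase reporter in which exon 7 inclusion puts luciferase in frame. Cells were plated 10-12 h before compound addition, then incubated 30-36 h at 37C. ONE-Glo luminescence was read; sodium butyrate at 4.5 mM final served as control.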
# NPC1 prom act: NPC1 promoter activation; Huh7 NPC1 promoter luciferase reporter, 24 h; Potency, µM (doses to about 9.22 µM), for inactives: at the highest dose activation, actives largely listed as activators; 320,000 compounds, 2.4% hits; further: % of control where 0% means no effect; nearly all actives have a fitted effect of over 60% in size
#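 In 1536-well qHTS, Huh7 cells harboring an NPC1 promoter–luciferase construct received compound for 24 h; activation was quantified by luminescence following luciferase reagent addition.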
# ELG1 genotox: genotoxicity induction in ELG1-luciferase HEK293T cells; HEK293T ELG1-luciferase reporter, luminescence, 16 h; Potency, µM (highest dose often 46 µM), without a hit: at the highest dose activity change, positive = activation, most hits filed as activators; 330,000 compounds, 1.3% hits; AID 504466; further: % of control where 0% means no effect; nearly all actives have a fitted effect of over 60% in size
#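 Genotoxic stress is detected as increased luminescence from luciferase-tagged ELG1 in HEK293T cells, measured with ONE-Glo after a 16 hr treatment at 37 °C.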
# Rab9 prom act: activators of Rab9 promoter; Huh7 Rab9 promoter-luciferase reporter, luminescence, 24 h; Potency, µM (titrated, usually from 9.22 µM), for the others: top-dose activation, negative = inhibition, most hits filed as activators; 320,000 compounds, 2.8% hits; AID 485297; further: % of control where 0% means no effect; nearly all actives have a fitted effect of over 60% in size
#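 Luminescence read-out: Huh7 cells stably expressing Rab9-luciferase, treated 24 h with compound at 37 °C, then lysed with luciferase reagent for 10 min at ambient before reading.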
# Starred values were filed as active, the others as inactive; u = inconclusive; x = no result given. This is a sample that favours compounds with a hit; in the whole collection about 7.3% have one here. Unless noted, the call rests on the fitted dose curve; in most records, active means well fitted curve in the direction sought with a large enough effect; inconclusive means small, poorly fitted or top-dose-only effect, or another doubt; inactive means no such curve, though single readings can be large; an effect the other way counts as inactive or inconclusive. Potency means the concentration at half of the fitted maximal effect.
SMILES,FLuc modulator,uPA generation,SMN2 splice up,NPC1 prom act,ELG1 genotox,Rab9 prom act
COc1ccc(-c2noc(-c3ccc(NC(C)c4ccccc4)c([N+](=O)[O-])c3)n2)cc1OC (stereo not drawn),11µM*,x,x,x,x,x
CCc1ccc(-c2cn(-c3nc(C)cc(C)n3)c(=N)o2)cc1,5.4µM*,-12%,2%,2%,-8%,0%
COc1ccccc1C1=NNC(=NCc2ccccc2)SC1,u,-1%,-5%,11%,6%,20%
CC(C)(CC(=O)O)CC(=O)N1CCCN(c2nccc(C(F)(F)F)n2)CC1,-2%,1%,x,-3%,6%,-4%
COC(=O)c1ccc(N=NNc2cccc(Br)c2)cc1,7.6µM*,11%,5µM*,1.3µM*,u,1.3µM*
Cn1cccc1-c1nc2ccc(NC(=O)c3ccco3)cc2[nH]1,17µM*,-2%,36%,9%,8%,27%
Cc1ccc(-n2nc(C)c3nc(CCC(=O)Nc4cccc(F)c4)c(=O)n(C)c32)cc1,-1%,x,x,x,x,x
COc1ccc(Cl)cc1NC(=O)c1cc(-c2ccccc2O)n[nH]1,-18%,3%,0%,-4%,-1%,-2%
CCOC(=O)C1CCCN(S(=O)(=O)c2ccc3[nH]c(=O)oc3c2)C1 (stereo not drawn),u,x,-16%,x,x,x
O=C(Nc1ccc2c(c1)OCO2)N1CCN(c2ccccc2Cl)CC1,19µM*,x,1%,u,u,u
COc1cc(NC(=O)c2csc3c2CCCC3)ncn1,3.4µM*,-3%,13µM*,3.5µM*,4.1µM*,3.5µM*
COc1ccc(/C=C2\SC(=S)N(C(C(=O)O)c3ccccc3)C2=O)c(OC)c1 (stereo not drawn),24µM*,5%,x,-4%,1%,-13%
CC(C)C(=O)NNC(=O)CSc1ncnc2c1cnn2-c1ccccc1Cl,-2%,1%,x,-6%,-2%,-13%
COc1ccc(-c2noc(N3CCN(c4cccc(Cl)c4)CC3)n2)cc1OC,-6%,x,x,x,x,x
CCCCCc1ccc(-c2cn(CC3CCCCC3)nn2)cc1,-1%,-11%,x,u,0%,2µM*
O=C1c2ccccc2CC1Sc1nnc(-c2ccccn2)o1 (stereo not drawn),12µM*,-2%,17%,17%,8%,25%
O=C(CSc1ccc(-c2ccc(Br)cc2)nn1)N1CCOCC1,15µM*,-5%,-13%,30%,-6%,10%
CSc1ccccc1NC(=O)COc1ccc(Cl)cc1,u,-14%,-2%,15%,6%,15%
CN(C)S(=O)(=O)c1cccc(NC(=S)N/N=C/c2ccc(O)c(O)c2O)c1,13µM*,-2%,x,-4%,-17%,-4%
O=C(NNC1CC(=O)N(c2ccccc2)C1=O)c1ccc(COc2ccccc2Cl)o1 (stereo not drawn),17µM*,-11%,5%,0%,2%,2%
COc1cc(Cl)c(C)cc1NC(=O)CSc1nnc(CCC(=O)O)c(=O)[nH]1,u,5%,-8%,0%,-1%,3%
Cn1c(=O)oc2cc(S(=O)(=O)NC(Cc3ccccc3)C(=O)Nc3ccc(F)cc3)ccc21 (stereo not drawn),0%,x,7%,x,x,x
COC(=O)N1[C@H]2CC[C@@]3(C)CC(=O)C[C@]1(C)C3c1ccccc12,x,x,-4%,x,x,x
COc1ccc(Cl)cc1NC(=O)Cn1c(=O)n(Cc2ccc(F)cc2)c(=O)c2cccnc21,-8%,x,-12%,x,x,x
Cc1ccc(-c2cc(C(=O)Nc3ccccn3)c3ccccc3n2)o1,11µM*,x,3%,-1%,-12%,3%
CC(=O)Nc1ccc(S(=O)(=O)N[C@@H](C)C(=O)OCC(=O)NC2CCCC2)cc1,3%,-3%,x,-1%,1%,0%
Cc1cccc(Cn2c(C)c(CNC3CCCCCC3)c(C(=O)O)c2C)c1,-2%,x,-4%,x,x,x
Cc1ccc(-c2cc(C(=O)Oc3ccccc3)c3cccc(C)c3n2)cc1,-5%,x,-2%,x,x,x
CC(C)CC(=O)Nc1cccc(-c2cn3ccsc3n2)c1,12µM*,-1%,18µM*,u,u,u

# Screening data (PubChem BioAssay)
